A selection: hits, their analogues and other compounds. The true share with any hit is near 2.4%.
M1 PAM: positive allosteric modulators of human M1 muscarinic receptor; P11229; CHO-K1 hM1, Fluo-8 calcium fluorescence, ACh EC20; 0% = ACh EC20, 100% = maximal ACh; activation, % at 3 µM; 360,000 compounds, 0.088% hits; in the data active means activation above about 19%, passing the limit was not always enough
Target sequence (P11229 whole entry, looked up): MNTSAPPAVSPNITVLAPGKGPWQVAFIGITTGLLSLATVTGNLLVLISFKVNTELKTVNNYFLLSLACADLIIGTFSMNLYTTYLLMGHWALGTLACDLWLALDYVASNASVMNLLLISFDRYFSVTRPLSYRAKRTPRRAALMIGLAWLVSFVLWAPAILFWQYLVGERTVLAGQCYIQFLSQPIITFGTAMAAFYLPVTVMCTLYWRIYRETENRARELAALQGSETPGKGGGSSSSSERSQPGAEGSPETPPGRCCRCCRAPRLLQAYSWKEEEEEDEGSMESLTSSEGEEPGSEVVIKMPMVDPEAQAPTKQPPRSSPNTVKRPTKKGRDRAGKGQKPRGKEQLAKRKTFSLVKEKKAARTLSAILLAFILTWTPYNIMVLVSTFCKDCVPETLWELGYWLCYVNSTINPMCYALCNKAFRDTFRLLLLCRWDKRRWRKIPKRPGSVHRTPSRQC
CHO-K1 Ca antag: nonselective inhibitor or artifact in parental CHO-K1 cells | ATP-induced calcium, Fluo-8 fluorescence | inhibition, % at 3 µM | 360,000 compounds, 0.6% hits;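 active means inhibition above a per-plate cutoff, the plate's mean sample inhibition plus 3 SD, cut at about 24% in these data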;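 further: 0% = DMSO plus EC80 ATP and 100% = DMSO alone without ATP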
CHRM1 agonist: activates human CHRM1 receptor. P11229. CHO-K1 hM1, Fluo-8 calcium fluorescence, agonist mode; 0% DMSO, 100% acetylcholine EC100. activation, % at 3 µM. 360,000 compounds, 0.33% hits. AID 588814;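 active means activation above the run's mean compound activation plus 3 SD, cut at about 16% in these data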;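 further: peak over basal fluorescence ratio within a 140 s kinetic read after compound addition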
CHO-K1 Ca PAM: M1 PAM counterscreen hit in parental CHO-K1 cells. 360,000 compounds, 0.02% hits. AID 602247. activation, % at 3 µM. ATP EC20, Fluo-8 calcium fluorescence; 0% at ATP EC20, 100% at ATP max;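 active means activation above the run cutoff, the mean activation of all test compounds plus 3 SD, cut at about 40% in these data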;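 further: peak over basal fluorescence ratio in a 140 s read after ATP addition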
M1 ag parental: M1 agonist counterscreen hit in parental CHO-K1 cells | Fluo-8 calcium fluorescence; scaled to maximal ATP response, vehicle zero | activation, % at 3 µM | 360,000 compounds, 0.48% hits; in the data active means activation above about 15%;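 further: untransfected CHO-K1 host cells lacking M1 receptor as counterscreen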
M1 antag: human CHRM1 antagonism; P11229; CHO-K1 hM1, Fluo-8 calcium fluorescence, ACh EC80 antagonist; inhibition, % at 3 µM; 360,000 compounds, 1.3% hits; AID 588852;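 active means percent inhibition above its own plate's cutoff, namely the mean of that plate's compound wells plus 3 SD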;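 further: peak over basal fluorescence ratio during 140 s after agonist addition; 0% = ACh EC80 plus DMSO and 100% = DMSO alone without agonist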
Active calls of the source: *; . = no result given.

SMILES | M1 PAM | CHO-K1 Ca antag | CHRM1 agonist | CHO-K1 Ca PAM | M1 ag parental | M1 antag
C(=C\c1ccccc1)/CN1CCN(C(c2cccs2)c2nnnn2-c2ccc3c(c2)OCCO3)CC1 (centres undefined) | -26 | -17 | -5 | 12 | 1 | 90*
CC(=O)NC(c1ccc(F)c(F)c1)c1nc(-c2cccs2)cs1 (centres undefined) | 15 | -11 | -1 | 9 | 1 | -15
COc1cccc(-c2cnc3c(NC=O)cc(-c4ccc(N(C)C)cc4)cn23)c1 | -1 | 25* | 3 | 4 | 14 | 15
CC1CC2(CCCCC2)N2C(=O)C(=O)c3cccc1c32 (centres undefined) | 7 | -13 | 17* | 18 | -1 | -9
COc1ccccc1CCNCc1ccc(OC)c(OCc2ccccc2)c1 | -24 | -17 | 7 | -6 | 20* | 34*
Cc1c(CCO)c(=O)[nH]n1S(=O)(=O)c1ccc(F)cc1 | 15 | -9 | 1 | 7 | 2 | -18
CN(C)c1nc2ccccc2n(C)c1=O | 1 | 24* | -2 | -15 | 0 | -5
Oc1ccc(-c2nc3ccc4ccccc4c3c3c2CCC3)cc1O | 3 | -3 | -6 | 6 | 0 | 5
C/C(=N\NC(=O)c1ccccc1)c1ccc(N2CCOCC2)cc1 | 5 | -4 | -3 | -8 | 0 | -2
COc1cc(/C=C/C(O)=C/C(=O)/C=C/c2ccc(O)cc2)ccc1O | -20 | 19 | 18* | -10 | 17* | 39*
CCOc1ccccc1NC(=O)COc1cccnc1[N+](=O)[O-] | -7 | 10 | -3 | -5 | 1 | -3
CCOC(=O)/C(=C\c1ccccc1)C(=O)CCN1CCOCC1 | 5 | 1 | 2 | 10 | 10 | -8
COC1=CC(=O)[C@@]2([C@@H]1O)[C@@H](Cl)C[C@]13C(OC)=C(OC)C(=O)C[C@]21CCN3C | 5 | -5 | -3 | 17 | 0 | -5
CCNS(=O)(=O)c1ccc(Br)c(C(=O)OC(C)C(=O)NCC2CCCCC2)c1 (centres undefined) | -4 | 15 | -3 | -20 | 1 | 2
O=C(N/N=C/c1ccc(OC(=O)c2ccccc2)c([N+](=O)[O-])c1)c1ccc(O)cc1 | -6 | 5 | 0 | 15 | 1 | 13
COc1cc2cc(C(=O)NCCc3c[nH]c4ccccc34)c(N)nc2cc1OC | . | 22 | . | -10 | 19* | .
Cc1ccccc1N1CCN(C2CCCN(C(=O)c3cn4cccc(C)c4n3)C2)CC1 (centres undefined) | -8 | 2 | 2 | -13 | 9 | 18
Cc1cc(-n2cccn2)ccc1CN1CCN(C2CCCC2)C(CCO)C1 (centres undefined) | -20 | 6 | -4 | -13 | 0 | 100*
Nc1nc(N)c2c(ccc3c2ccn3Cc2cccc([N+](=O)[O-])c2)n1 | -31 | 2 | -13 | 16 | 1 | 43*
COc1ccc(/C=C(\C#N)C(=O)NCc2cccnc2)cc1OC | 7 | 7 | -7 | 12 | 0 | -4
Cc1ccc(-c2cc(C(=O)N/N=C/c3c(C)nn(C)c3C)c3ccccc3n2)c(C)c1 | 7 | 24* | 2 | -6 | 0 | -10
CN(C)C(=S)NC(=S)Nc1ccc2ccccc2c1 | 1 | -7 | 6 | 20 | 7 | -2
CN(C)S(=O)(=O)c1cccc(NC(=O)CCNC(=O)c2ccccc2Cl)c1 | 2 | 6 | -5 | 1 | 0 | -2
Nc1nc(Nc2ccccc2F)nc(N2CCOCC2)c1[N+](=O)[O-] | 9 | 5 | -4 | 9 | 18* | -7
CN1C2CCC1CC(NC(=O)CSc1ccc(Cl)cc1)C2 (centres undefined) | -25 | -9 | -8 | 3 | 4 | 53*
SMILES | M1 PAM | CHO-K1 Ca antag | CHRM1 agonist | CHO-K1 Ca PAM | M1 ag parental | M1 antag
O=C(c1cccc(C(F)(F)F)c1)C1CCCN(Cc2cccn2-c2ccccn2)C1 (centres undefined) | -36 | 0 | -14 | 5 | 2 | 35*
CCN(CC)CCOC(=O)C1c2ccccc2Oc2ccccc21 | -22 | -4 | -9 | 5 | 1 | 99*
COC(/C(=N/O)c1ccc(Cl)cc1)c1ccccc1 (centres undefined) | -20 | 31* | -6 | -17 | 9 | 47*
O=C(NCc1cccnc1)c1ccc2sc([C@H]3C[C@H](O)[C@@H](CO)O3)nc2c1 | -7 | 7 | 0 | -12 | 0 | 9
CCC(Sc1ccc(Cl)cc1)C(=O)Nc1nnc(-c2cccc([N+](=O)[O-])c2)s1 (centres undefined) | 5 | -3 | 20* | 23 | 1 | -9
O=C(NCC1CCCO1)c1ccc2c(c1)N(Cc1ccccc1)C(=O)CS2 (centres undefined) | -21 | -3 | -5 | -7 | 1 | 45*
CCC1CCCCN1S(=O)(=O)c1ccc(S(=O)(=O)N(Cc2ccccn2)CC2CCCO2)cc1 (centres undefined) | -17 | -8 | -12 | 13 | 3 | 9
CNC(=O)OCc1nc(SC2CCCCO2)n(C)c1COC(=O)NC (centres undefined) | 15 | 8 | 4 | 5 | 0 | -11
O=C1CN(S(=O)(=O)c2ccc(F)cc2)c2ccccc2N1 | 21 | 28* | 1 | -9 | 0 | -11
Cc1ccc2c(c1)C(=O)C(=O)N2Cc1ccc(C(F)(F)F)cc1 | 4 | 5 | 23* | -12 | 7 | 8
C[C@@]12C(=O)N(CCO)CC(=O)N1[C@H](/C=C/c1ccccc1)[C@@H]1C(=O)N(c3ccccc3)C(=O)[C@@H]12 | -2 | -11 | -3 | 10 | 1 | 9
Cc1cc(N=Nc2ccccc2)cc(C)c1NC(=O)C(F)(F)F | 8 | -22 | -8 | 19 | 0 | -23
CCCCNC(=O)NNC(=O)c1cc(C)on1 | 3 | -7 | -2 | 12 | 0 | -8
O=C(CSc1nnc(COc2ccccc2F)n1-c1ccccc1)NC1CCS(=O)(=O)C1 (centres undefined) | -7 | 28* | -5 | -13 | 0 | 2
O=C(NC(=S)NCC1CCCO1)c1ccc(Cl)cc1Cl (centres undefined) | 1 | -4 | -6 | 20 | 15* | -3
COc1ccc(S(=O)(=O)N2CCOC23CCN(S(=O)(=O)c2cc(F)ccc2F)CC3)cc1 | -6 | -8 | 6 | 3 | 5 | 7
O=C(COC(=O)c1ccc([N+](=O)[O-])o1)Nc1ccc2c(c1)OCO2 | 6 | -7 | -1 | 0 | 1 | -4
C(=C\n1nnc2ccccc21)/c1ccc[nH]1 | 5 | -6 | -1 | -2 | 1 | -5
COc1ccccc1N1CCN(C(=O)C2CCCN(S(=O)(=O)c3ccc4c(c3)CCCN4C(C)=O)C2)CC1 (centres undefined) | -15 | 8 | 3 | -22 | 11 | 30
CCCCC(Nc1ncnc2ccccc12)C(=O)O (centres undefined) | 5 | -9 | -4 | 11 | 0 | -10

Screening data from PubChem.
